Key:
Conditions in all cases: concentration: 1 μM, replicates: in singlicate; n = 1
PIP5K2C = test system: T1, PIP5K2C
T1 construct: gene PIP4K2C

PKAC-alpha = test system: T2, PKAC-alpha
T2 construct: gene PRKACA

PKAC-beta = test system: T3, PKAC-beta
T3 construct: gene PRKACB

PKMYT1 = test system: PKMYT1
PKN1 = test system: PKN1
PKN2 = test system: PKN2
PLK1 = test system: PLK1
PLK2 = test system: PLK2
PLK3 = test system: PLK3
PLK4 = test system: PLK4
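Further: KINOMEscan kinase panel screen.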

Row | Structure (SMILES) | %Inh (PIP5K2C) | %Inh (PKAC-alpha) | %Inh (PKAC-beta) | %Inh (PKMYT1) | %Inh (PKN1) | %Inh (PKN2) | %Inh (PLK1) | %Inh (PLK2) | %Inh (PLK3) | %Inh (PLK4)
1 | CCc1nc(-c2cccc(C)c2)c(-c2ccnc(NC(=O)c3ccccc3)c2)s1 | 99.1% | 0% | 0% | 0% | 13% | 0% | 0% | 5% | 9% | 17%
2 | CC(C)(C)OC(=O)NC1CCCN(c2cc(-c3ccc4c(N)n[nH]c4c3)nc(N)n2)C1 (stereo not shown) [GSK2286096] | 0% | 0% | 0% | 0% | 0% | 0% | 16% | 0% | 0% | 10%
3 | CCc1nc(-c2cccc(N(C)S(=O)(=O)c3ccccc3)c2)c(-c2ccnc(Nc3ccc(N4CCN(C(C)=O)CC4)nc3)n2)s1 [GSK1645895] | 63% | 0% | 0% | 1% | 34% | 0% | 7% | 0% | 0% | 8%
4 | Cc1ccc(O)cc1Nc1cc(C(F)(F)F)nc2ccc(-c3ccncc3)cc12 [GW630823] | 0% | 10% | 0% | 9% | 0% | 0% | 0% | 1% | 0% | 0%
5 | CC(=O)Nc1n[nH]c2ncc(-c3ccccc3)cc12 [SB-548492] | 0% | 0% | 14% | 0% | 0% | 29% | 1% | 27% | 25% | 8%
6 | O=C(Nc1ccccc1F)NC1CCN(c2ccnc(Nc3ccc(F)cc3)n2)C1 (stereo not shown) [GSK1379722] | 18% | 0% | 0% | 4% | 0% | 0% | 0% | 0% | 0% | 0%
7 | CNc1nccc(-c2c(-c3ccc(F)cc3)ncn2CCCN2CCOCC2)n1 [SB-222516] | 0% | 1% | 19% | 0% | 0% | 36% | 41% | 14% | 0% | 0%
8 | Fc1ccc(Nc2nccc(-c3c(-c4ccc(Cl)cc4)nn4ncccc34)n2)cc1F [GW829058] | 20% | 15% | 24% | 4% | 4% | 13% | 32% | 36% | 20% | 29%
9 | C[C@H]1CC[C@@H](C(=O)Nc2ccccc2)CN1c1cc(-c2ccc3c(N)n[nH]c3c2)nc(N)n1 [GSK2283293] | 15% | 0% | 0% | 0% | 0% | 0% | 0% | 4% | 0% | 0%
10 | FC(F)(F)c1ccc(-c2nn3ncccc3c2-c2ccnc(Nc3cccc(C(F)(F)F)c3)n2)cc1 [GW828205] | 3% | 0% | 24% | 15% | 0% | 0% | 0% | 0% | 18% | 0%
11 | C[C@@H]1CCN(C(=O)CO)C[C@@H]1N(C)c1ncnc2[nH]ccc12 | 0% | 0% | 93.7% | 100% | 20% | 21% | 0% | 0% | 12% | 3%
12 | CC(C)N1CCC(n2cnc(-c3ccc(F)cc3)c2-c2ccnc(N)n2)CC1 [SB-223132] | 62% | 0% | 22% | 0% | 0% | 0% | 0% | 0% | 0% | 0%
13 | CSc1ccc(NC2=C(c3ccccc3Cl)C(=O)NC2=O)cc1 [SB-342411] | 0% | 74% | 0% | 25% | 36% | 0% | 8% | 0% | 0% | 13%
14 | COc1ccc(-c2oc3ncnc(N)c3c2-c2ccc(OC)cc2)cc1 [SB-589132] | 63% | 0% | 0% | 0% | 0% | 0% | 3% | 0% | 0% | 0%
15 | CN1c2ccc(-c3ccc(C(=O)NCCO)cc3)cc2-c2[nH]ncc2S1(=O)=O | 76% | 33% | 55% | 16% | 0% | 30% | 21% | 17% | 0% | 25%
16 | Cc1ccc(C)c(NC(=O)NCCNc2ccnc(Nc3ccc(F)cc3)n2)c1 [GSK1379878] | 25% | 0% | 0% | 0% | 0% | 0% | 4% | 0% | 0% | 0%
